MazF activator: activators of E. coli MazEF toxin-antitoxin RNase; FAM/BHQ RNA-DNA oligo cleavage fluorescence, 5 h; activation, % at 20 µM; hit rate 0.32% among 350,000; AID 504720; in the data active = activation above about 50%
Target sequence (P0AE70 whole entry, looked up): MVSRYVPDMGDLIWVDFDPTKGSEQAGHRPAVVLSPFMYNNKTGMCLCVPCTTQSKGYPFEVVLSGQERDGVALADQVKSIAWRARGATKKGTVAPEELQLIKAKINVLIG
Anthrax LF prot: inhibitors of Bacillus anthracis lethal factor protease; P15917; multiplex microsphere protease cleavage assay, LF; inhibition, % at 10 µM; hit rate 0.12% among 360,000; AID 588501
BoNT F protease: inhibitors of Botulinum neurotoxin F light chain protease; AID 588497; inhibition, % at 10 µM; hit rate 0.22% among 360,000; Multiplex microsphere protease cleavage assay, flow cytometry; in the data active = inhibition above about 35%, passing the limit was not always enough; inconclusive = no clear call, values can overlap the other calls
BoNT-A LC inh2: BoNT A light chain protease inhibition; multiplex microsphere protease substrate cleavage, flow cytometry; inhibition, % at 10 µM; hit rate 0.17% among 360,000
Bead autofluor: compound fluorescence in toxin protease inhibitor counterscreen; compound autofluorescence counterscreen, microsphere flow cytometry; stronger effect = higher value; fluorescence intensity (test concentration not listed); hit rate 3.1% among 360,000; AID 624483; in the data active = fluorescence intensity above about 16000; inconclusive = no clear call, values can overlap the other calls
A number is an active result; - = inactive; ? = inconclusive; . = not tested or not shown. Only some compounds are listed: those with a hit (about 3.6% of all), similar ones and a draw of the others. Cut-off read from the data, not from the text of the source, unless noted: active = inhibition above about 30%; inconclusive = no clear call, values can overlap the other calls; inactive = below that.

SMILES | MazF activator | Anthrax LF prot | BoNT F protease | BoNT-A LC inh2 | Bead autofluor
Cc1ccc(NC(=S)N(CCCN2CCOCC2)Cc2ccccn2)cc1 | - | - | - | - | -
O=C(O)[C@H]1CCCC[C@H]1C(=O)NCCNC(=O)[C@@H]1CCCC[C@@H]1C(=O)O | - | - | - | ? | 23932
Cc1cccc(NC(=O)Cn2cccc2)c1 | - | - | - | - | 20306
COc1cc(NC(=O)Cn2c(-c3cncs3)nc3ccccc32)cc(OC)c1OC | - | - | - | ? | 21248
COc1cc(Cl)cc(C2NC(=O)NC(C)=C2C(C)=O)c1OCC(=O)O (configuration not stated) | - | - | - | - | 16937
CCCNC(=O)C1(C)CCN1C(=O)Cc1ccc(C(C)(C)C)cc1 (configuration not stated) | . | - | - | - | -
CCOC(=O)c1ccc(NC(=O)c2c(N)n(Cc3ccccc3)c(=O)[nH]c2=O)cc1 | - | - | - | - | -
CN(C)CCNc1nc(Oc2ccccc2)c2sccc2n1 | . | - | - | - | -
O=C(/C=C/c1ccc([N+](=O)[O-])cc1)NCCSc1ccccc1 | - | - | - | ? | 23722
Cc1nc(N2CCN(Cc3ccc(Cl)cc3)CC2)c2oc3ccccc3c2n1 | - | - | - | - | -
COc1nc(OC)nc(N2CCC(C(=O)Nc3cccc4ccccc34)CC2)n1 | - | - | - | - | 23395
CCc1ccccc1OCC(=O)NC1CCCC1 | - | - | - | - | 23047
COc1ccc(C(C)=O)cc1COc1ccc(F)cc1 | - | - | - | - | -
O=C(Nc1nc(-c2ccccc2)ns1)c1cccs1 | - | - | - | - | 22042
COc1ccc(NC(=O)N(C)C[C@H]2Oc3ccc(NS(=O)(=O)c4ccc(OC)cc4)cc3C(=O)N([C@H](C)CO)C[C@@H]2C)cc1 | - | - | - | - | -
CCOC(=O)c1c(C)c(C(=O)NCCOC)c(C)n1CC | - | - | - | - | 23521
O=C(O)c1nc(-c2ccccc2)c(C(=O)NC2CC2)[nH]1 | . | - | - | - | -
CCCCn1c(O)c(N=Nc2ccccc2O)c2ccccc21 | 101 | - | - | - | -
Cc1ccc(/C=C(\C#N)C(=O)Nc2c(C)cccc2C)s1 | - | - | - | - | -
Nc1nonc1C(=O)NCCN=Cc1cc(Cc2ccccc2)cc(Br)c1O | - | - | - | - | 17444
O=C(CC1CCCC1)N1CCN(S(=O)(=O)c2ccc(F)cc2)CC1 | - | - | - | - | -
Cc1ccc(NC(=O)c2ccc(C#CC3(O)CCCCC3)cc2)cc1C | - | - | - | - | 22190
COc1ccccc1-n1nnnc1SCC(=O)Nc1ccccc1 | - | - | - | - | -
Cc1cccc(C(=O)NCCC(=O)Nc2ccc(F)c([N+](=O)[O-])c2)c1 | - | - | - | - | -
Cc1ccc2cc(C(c3nnnn3Cc3ccccc3)N3CCN(c4ccccc4)CC3)c(=O)[nH]c2c1 (configuration not stated) | - | - | - | - | 23279
SMILES | MazF activator | Anthrax LF prot | BoNT F protease | BoNT-A LC inh2 | Bead autofluor
O=C(NCc1cccnc1)C1CCCN(Cc2cnn(-c3ccccc3)c2-n2cccc2)C1 (configuration not stated) | - | - | - | - | 23887
O=S1(=O)c2ccc(Br)cc2N2CCC[C@@H]2CN1Cc1ccccc1 | - | - | - | - | -
C=CCn1cc(C(=O)NCCOC)c(=O)c2cc(S(=O)(=O)N(CC)CC)ccc21 | - | - | - | - | 16280
COC(=O)/C(C#N)=C/c1ccc(-c2ccc(S(N)(=O)=O)cc2)o1 | - | - | - | - | -
CCCCCCC(=O)NNC(=O)c1c(O)c2ccccc2n(CC)c1=O | - | - | - | - | -
COCCOc1ccc(C(F)(F)F)cc1NC(=O)c1ccccc1 | - | - | - | - | -
Cc1cc(OCC(=O)N(Cc2ccco2)c2c(N)n(Cc3ccccc3)c(=O)[nH]c2=O)ccc1Cl | - | - | - | - | ?
COc1ccc(CNC(=O)c2cccc3c(-c4cccc(C(N)=O)c4)coc23)cc1OC | . | - | - | - | -
CC(=O)Nc1ccc(S(=O)(=O)N(C)CC(=O)OCC(=O)c2ccc3c(c2)NC(=O)CO3)cc1 | - | - | - | - | -

Screening data from PubChem.
